Bioassay records as filed in PubChem.
FBW7 act = activators of human E3 ligase FBW7. Q969H0. AlphaScreen FBW7–phospho-cyclin E peptide binding, activator screen. normalized activity (activation), % at 26.1 µM. 650,000 tested, 0.13% active. AID 1259310; in the data active = normalized activity above about 1.9%;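 also: purified mutant Fbw7 with reduced substrate affinity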
Target sequence (Q969H0 whole entry, looked up): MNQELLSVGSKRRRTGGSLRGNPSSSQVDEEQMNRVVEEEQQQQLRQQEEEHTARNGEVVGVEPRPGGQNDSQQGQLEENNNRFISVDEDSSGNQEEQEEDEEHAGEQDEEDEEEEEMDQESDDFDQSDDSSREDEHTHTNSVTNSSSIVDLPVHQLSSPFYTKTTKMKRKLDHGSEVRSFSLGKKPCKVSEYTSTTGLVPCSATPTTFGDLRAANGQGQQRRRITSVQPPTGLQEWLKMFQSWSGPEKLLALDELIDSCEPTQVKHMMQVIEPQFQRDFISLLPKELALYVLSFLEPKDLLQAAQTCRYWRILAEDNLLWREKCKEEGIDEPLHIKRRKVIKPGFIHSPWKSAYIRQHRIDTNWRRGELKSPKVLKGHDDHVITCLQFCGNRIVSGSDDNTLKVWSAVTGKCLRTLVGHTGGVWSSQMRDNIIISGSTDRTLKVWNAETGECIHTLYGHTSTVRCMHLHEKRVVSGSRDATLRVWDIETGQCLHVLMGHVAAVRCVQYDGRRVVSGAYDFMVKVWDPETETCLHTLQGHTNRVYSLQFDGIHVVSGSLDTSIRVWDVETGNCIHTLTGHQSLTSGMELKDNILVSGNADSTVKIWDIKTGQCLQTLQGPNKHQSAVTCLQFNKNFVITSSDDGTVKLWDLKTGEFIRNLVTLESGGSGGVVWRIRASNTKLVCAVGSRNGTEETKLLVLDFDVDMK
TEAD-YAP inh = TEAD-YAP interaction inhibition. HEK-TIYL cells, TEAD-Gal4/YAP UAS-luciferase luminescence. inhibition, % at 9.12 µM. 640,000 tested, 1.4% active. AID 1259422; in the data active = inhibition above about 32%;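 also: 0% = median of test compound wells and 100% = reference inhibitor wells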
GPR151 activ = activators of human GPR151; Q8TDV0; PathHunter beta-arrestin GPR151 cells, luminescence; activation, % at 11.2 µM; 650,000 tested, 1% active; AID 1508602; in the data active = activation above about 4.9%;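 also: 0% = median of compound wells and 100% = cells with positive control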
MITF primary = inhibitors of human MITF. O75030. AlphaScreen MITF homodimerization, bead proximity signal. inhibition, % at 2.6 µM. 650,000 tested, 0.91% active. AID 1259374; in the data active = inhibition above about 50%;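 also: 0% = vehicle wells with protein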
GPR151 confirm = confirmation of human GPR151 activators | GPR151 PathHunter beta-arrestin cells, luminescence, 90 min; % of EA-reagent control over plate median | shares compounds with GPR151 activ | activation, % at 11.2 µM | 6,700 tested, under 10 active;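 active = mean percent activation across replicates above the confirmation screen cutoff of 4.91%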
GPR119 counter = GPR119 activation, counter-screen for GPR151 activators. shares compounds with GPR151 activ. GPR119 PathHunter beta-arrestin cells, luminescence, 90 min; 0 = compound-well median, 100 = enzyme-acceptor control. activation, % at 11.2 µM. 6,700 tested, 0.3% active. AID 1508611;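 active = mean percent activation in the counterscreen above 29.09%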;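 also: counterscreen on off-target GPR119 to flag nonselective hits from the GPR151 activator screen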
Numbers without * were called inactive; . = no result given. Shown are actives, neighbours in structure and some others; about 3.5% of the full set was active somewhere.

SMILES	FBW7 act	TEAD-YAP inh	GPR151 activ	MITF primary	GPR151 confirm	GPR119 counter
CCn1c(C(=O)N2CCC(C(=O)NCCc3ccccc3)CC2)cc2sccc21	-0.2	-5.1	-0.5	-2.5	.	.
O=C(Nc1nnc(-c2ccc3c(c2)OCCO3)o1)c1ccccc1Oc1ccccc1	0.0	8.6	-0.5	0.9	.	.
CCN=C1S/C(=C\c2cccc(O)c2)C(=O)N1CC	0.0	-11.3	-0.4	9.3	.	.
O=C(NCCCN1CCCCCC1)C(c1ccccc1)C1CCCCC1 (stereo not given)	-0.2	.	5.3*	-8.8	-0.2	0.8
Cc1ccc(-n2nc3c(c2NC(=O)c2ccco2)CS(=O)(=O)C3)cc1	0.8	12.5	-3.3	8.8	.	.
COc1ccc(C(=O)COC(=O)C(NC(=O)c2ccc(Cl)cc2)C(C)C)cc1 (stereo not given)	0.2	9.2	1.2	0.1	.	.
C/C(=N\Nc1ccc([N+](=O)[O-])cc1S(=O)(=O)N1CCOCC1)c1cccs1	-0.1	3.9	6.3*	-8.3	-0.1	-11.8
COc1ccc(-c2noc(Nc3ccc(Cl)cc3)n2)cc1	0.0	-21.0	8.2*	-2.1	0.0	-0.6
O=C(N1CCCCC1)C12CC3CC(C1)CC(c1ccc([N+](=O)[O-])cc1)(C3)C2	0.1	-1.0	6.8*	-0.3	-0.4	-9.1
Oc1c(C(Nc2ccccn2)c2ccccn2)ccc2cccnc12 (stereo not given)	-0.2	16.9	0.5	25.8	.	.
COc1cc(NC(=O)CN(C)S(=O)(=O)c2ccc3ccccc3c2)c(OC)cc1Cl	0.1	-1.7	5.8*	0.4	-1.4	-15.7
Cc1cc(N2CCN(c3ncccn3)CC2)nc2ccc(NC(=O)Cc3cccs3)cc12	0.2	13.5	5.1*	-7.2	0.7	-7.9
O=C1CCCCC1Oc1cc(O)c2c(=O)cc(-c3ccccc3)oc2c1 (stereo not given)	0.0	-7.0	7.0*	4.9	1.5	21.6
COc1cc(Nc2ccc(NC(=O)Nc3ccccc3)cc2)nc(C)n1	0.3	-5.7	7.9*	-8.9	0.1	7.2
Cc1cccc(C(=O)Nc2ccc3nc(N4CCCCC4)cc(C)c3c2)c1	-0.1	-7.3	5.8*	-7.8	0.1	8.2
Cc1[nH]c2c(NS(=O)(=O)c3ccc4oc(=O)ccc4c3)cccc2c1C	-0.2	-3.8	0.1	3.0	.	.
COc1ccc(F)cc1S(=O)(=O)Nc1ccc2nc(C)n(-c3ccc(Cl)cc3)c(=O)c2c1	0.7	23.0	0.8	23.5	.	.
COc1ccc(CCNc2cc(N3CCCC3CO)ncn2)cc1 (stereo not given)	0.8	-48.7	13.8*	4.1	-0.4	-8.7
CCOC(=O)C1=CN(C)C=C(C(=O)OCC)C1c1ccc(OC)c(OCc2ccccc2)c1	1.0	-4.2	7.2*	-1.2	0.0	-0.3
CC(=O)NC1=NN(C(C)=O)C(C)(c2ccc3ccccc3c2)S1 (stereo not given)	0.0	4.0	-0.1	0.6	.	.
O=C(O)c1cccc(NS(=O)(=O)c2ccc(I)cc2)c1	-0.1	11.2	-0.6	-8.2	.	.
O=C(Cc1nc2scc(-c3ccccc3)c2c(=O)[nH]1)N1CCOCC1	0.0	2.6	11.0*	0.6	0.3	13.4
CCN(CCO)c1cc(NC(C)C)c2c3c(onc13)-c1ccccc1C2=O	-0.3	11.6	7.1*	24.4	0.9	13.3
O=C(COC(=O)Cn1cc(C(F)(F)F)ccc1=O)Nc1ccc(Cl)c([N+](=O)[O-])c1	0.1	5.8	1.1	-6.7	.	.
O=C1NC(=S)/C(=C\c2ccccc2F)S1	-0.1	-0.6	7.2*	9.4	0.1	23.0
SMILES	FBW7 act	TEAD-YAP inh	GPR151 activ	MITF primary	GPR151 confirm	GPR119 counter
COc1ccc(CCNc2nc(NC3CCN(Cc4ccccc4)CC3)nc3cc(OC)c(OC)cc23)cc1	-0.1	-2.5	8.0*	1.1	-0.1	10.5
CCOC(=O)C1(Cc2cccc(OC)c2)CCN(CCO)CC1	0.2	3.2	7.9*	15.1	0.4	5.7
COc1ccc(-n2cc(C(=O)Nc3cc(C)ccc3OC)c3ccccc3c2=O)cc1	0.0	-0.3	-0.3	-5.5	.	.
CC(C)(C)CN1CCNC(=O)C1CC(=O)NC1CCCCCCC1 (stereo not given)	0.1	-13.4	11.3*	10.6	-0.8	-3.8
CCC(C(=O)N1CCCCC1)n1ncn2c(cc3occc32)c1=O (stereo not given)	0.1	-5.8	5.7*	5.7	0.0	6.0
COc1cc(CN2CCN(S(=O)(=O)c3ccc([N+](=O)[O-])cc3)CC2)cc(OC)c1OC	-0.1	-5.6	0.2	33.9	.	.
Cc1ccccc1NC(=O)Cn1nc(C)n2cccc2c1=O	0.0	3.6	8.6*	6.5	-0.8	-11.7
c1cnc(Nc2nc(Nc3ccc4c(c3)OCO4)c3ncn(-c4ccsc4)c3n2)cn1	0.1	-28.4	-1.1	6.3	.	.
O=C(N/N=C/c1cc(Br)ccc1F)c1cccs1	0.0	-50.1	0.1	-1.6	.	.
Cc1ccc(NC(=O)CN(C)S(=O)(=O)c2ccc(Br)cc2)cc1Cl	0.1	3.5	9.5*	18.0	1.8	-3.0
O=C(Nc1ccc2nn(-c3cccc([N+](=O)[O-])c3)nc2c1)c1cccs1	-0.3	-14.6	0.5	4.3	.	.
CCOc1cc(/C=c2/sc3nc4ccccc4n3c2=O)cc(I)c1O	0.1	13.2	5.1*	3.0	0.7	15.4
N#CC1=C(N)N(c2cccc(C(F)(F)F)c2)C2=C(C(=O)CCC2)C1c1ccc([N+](=O)[O-])cc1 (stereo not given)	-0.2	-7.9	2.0	-3.0	.	.
COc1ccc(S(=O)(=O)N2CCN(Cc3cc(OC)ccc3OC)CC2)cc1	-0.1	1.0	-0.2	5.4	.	.
CCCNc1nc(-c2c(C)noc2C)nc2c1ncn2C1CCCCC1	-0.1	-45.8	5.5*	-1.0	0.2	-4.4
C/C(Cl)=C/CN1C(=O)C(=O)c2ccccc21	0.0	-1.9	0.0	33.6	.	.
COC(=O)CCC(=O)NCC1Cc2cc(-c3cccc(C(=O)OC)c3)cc(Cl)c2O1 (stereo not given)	-0.1	-8.1	-0.6	8.1	.	.
COc1ccc(S(=O)(=O)N(C)CC(=O)Nc2cccc(OC)c2)cc1	0.1	-0.6	6.2*	8.6	-0.3	-9.8
CCOc1ccc(-n2c(SCC(=O)Nc3cc(C)on3)nc3c(c2=O)SCC3)cc1	0.0	-38.2	5.1*	4.4	1.3	5.3
CCOC(=O)N1CCN(c2c(NCc3ccc(Cl)cc3)c(=O)c2=O)CC1	0.1	53.2*	4.9*	2.4	-0.2	-8.0
O=C1N[C@@H](CC2CCCCC2)C(=O)N2CCN(C(=O)c3cc(F)c(F)cc3F)C[C@H]12	0.2	1.9	0.1	4.7	.	.
OCCN1CCN(C(=S)c2ccc(Br)cc2)CC1	0.0	0.8	0.2	-8.3	.	.
Cc1cc(C)c2c3c(sc2n1)C(=O)N(c1ccc(F)cc1)CC(=O)N3	-0.1	2.5	5.6*	3.5	0.0	-1.1
COCC1CCCCN1Cc1nc(-c2ccc(OC)c(OC)c2OC)no1 (stereo not given)	-0.1	-2.1	0.6	-7.8	.	.
